Holding throughout (experiment): NCI-60 one-dose screen, 48 h (100 = growth as untreated, 0 = no growth, -100 = all killed)
Holding throughout (details): 10 µM unless noted

The test system of assay [1] is HCT-15 colon.
The test system of assay [2] is HT29 colon.
The test system of assay [3] is SNB-75 CNS.
The subject of assay [4] is SNB-19 CNS.
Assay [5] has as its system PC-3 prostate.
The subject of assay [6] is SK-MEL-5 melanoma.
The subject of assay [7] is UACC-62 melanoma.
In assay [8] the test system is LOX IMVI melanoma.
Assay [9] has as its system SK-MEL-28 melanoma.
The subject of assay [10] is SK-MEL-2 melanoma.
Assay [11] has as its system EKVX NSCLC.
The test system of assay [12] is SN12C renal.
In assay [13] the test system is UO-31 renal.
For assay [14], the system named is TK-10 renal.
The test system of assay [15] is ACHN renal.
Assay [16] deals with CAKI-1 renal.
The subject of assay [17] is A498 renal.
Assay [18] relates to CCRF-CEM leukemia.
The subject of assay [19] is MOLT-4 leukemia.
Assay [20] relates to U251 CNS.

This is part of a sample that, as a whole, favours compounds with a hit. Of some 83,000 tested, about 20% had one in any assay.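 Testing used 96-well plates and a 48-hour single-concentration exposure. Example: -40 means 40% of the starting cells died.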 A number with no mark means an inactive call. Calls of active or inactive are those of the source. Rule for the calls: active = growth percent below 10; inactive = the rest.

In the case of `COc1ccc(Cn2nc(-c3ccccc3)c3c2CCc2cnoc2-3)cc1`, the growth is 67.6% in assay [1]; 84% in assay [2]; 65.5% in assay [3]; 82.2% in assay [4]; 52.9% in assay [5]; 74.5% in assay [6]. For the same molecule, the growth in assay [7] was 51.5%; in assay [8], 72.8%; in assay [9], 84.8%; in [10] it was 111%; in [11] it was 65.9%; in [12], 76.8%. The growth in assay [13] is 70%; in assay [14] it was 105%; in assay [15], 81.4%; in assay [16], 66.3%; in [17], 58.7%; in assay [18] it was 67.8%. Moreover, in [19], the growth is 52.7%.

`COc1ccc(C2CC(n3nnnc3-c3ccccc3)=NN2)cc1` (stereo unspecified): the growth in [1] is 52.4%; in assay [2] it was 84.5%; in [3], 76.9%; in assay [4], 88.1%; in assay [5] it was 58.4%; in assay [6], 70.7%. Besides, the growth in [7] is 13.4%; in assay [8] it was 22%; in assay [9], 94.6%; in assay [10], 69.3%; in assay [11], 66.2%; in assay [12], 78.1%. In addition, the growth in assay [13] was 35.3%; in [14] it was 82.6%; in [15], 42.1%; in assay [16], 8.64% (active); in assay [18], 39.6%; in assay [19] it was 50.3%.

On to `COc1cc(C2CC(c3cccc(Nc4ccncc4)c3)=NN2c2cc(Cl)cc(Cl)c2)cc(OC)c1OC` (stereo unspecified), for which the growth in assay [1] is -40.4% (active); in assay [2], -28% (active); in assay [3] it was 25.9%; in assay [4], 50.7%; in assay [5], -36.1% (active); in assay [6] it was 2.57% (active). Moreover, the growth was 94.5% in assay [7]; -90.9% (active) in assay [8]; -78.5% (active) in [9]; 71.4% in assay [10]; 65.8% in assay [11]; 9.72% (active) in assay [12]. The growth in assay [13] is 28.4%; in assay [14], 34%; in [15], -66.5% (active); in [16], 8.57% (active); in [17] it was 84%; in assay [18] it was -17.5% (active). For the same molecule, in assay [19], the growth is -22.7% (active).

With `CC(O)/C=C/C=C/C(O)CC/C=C/C(=O)NCC(C)(C)O` (stereo unspecified), the growth is 104% in assay [1]; 102% in assay [2]; 96.3% in assay [3]; 99.6% in assay [4]; 91.7% in assay [5]; 99.1% in assay [6]. Also, the growth in assay [7] was 90.1%; in assay [8], 95.3%; in assay [9] it was 111%; in assay [10], 81.9%; in assay [11], 107%; in [12] it was 99.2%. The growth in assay [13] was 78.4%; in assay [14], 109%; in assay [15] it was 106%; in assay [17] it was 99.7%; in assay [18], 95%; in assay [19] it was 76.2%.

For `COc1ccc(C2=NN(C(C)=O)C(c3cn(Cc4ccc(Cl)cc4)c4ccccc34)C2)cc1` (stereo unspecified), the growth was 81.6% in assay [1]; 90.1% in assay [2]; 79.2% in [3]; 76% in [4]; 59.9% in assay [5]; 85.6% in assay [6]. Further, the growth in assay [7] is 66.6%; in assay [8], 89.3%; in [9], 94%; in assay [10], 91.1%; in assay [11], 58.4%; in [12], 72.2%. In addition, the growth in assay [13] is 53.4%; in assay [14], 82.9%; in assay [15] it was 74.5%; in assay [16], 52.2%; in assay [17], 72.9%; in [18], 70.7%. Further, in assay [19], the growth was 67.8%.

For the molecule `CC(C)NC(=O)N1C(=O)CCC1NNC(=O)c1ccc([N+](=O)[O-])cc1` (stereo unspecified), the growth is 107% in assay [1]; 106% in [2]; 102% in assay [3]; 107% in assay [4]; 107% in [5]; 105% in assay [6]. The growth in [7] was 98.1%; in assay [8] it was 93.9%; in assay [9] it was 98.4%; in assay [10], 93.1%; in [11], 110%; in assay [12] it was 102%. The growth in assay [13] was 92%; in assay [15], 106%; in [16] it was 100%; in assay [18], 104%; in assay [19], 98.7%.

On to `Cc1ccc(/C=C/C(=O)c2ccc(N)cc2)c(C)c1`, for which the growth in assay [1] was 18.6%; in assay [2] it was 60.9%; in [3], 97.8%; in assay [4] it was 85.7%; in assay [20], 54.1%; in assay [5] it was 91.6%. The growth in assay [6] is 96%; in assay [7], 86.8%; in assay [8], -91.5% (active); in [9] it was 105%; in assay [11], 109%; in assay [12] it was 4.51% (active). Also, the growth is 11.7% in assay [13]; 39.3% in [15]; 84.1% in [16]; 97.3% in assay [17]; -45.3% (active) in assay [18]; -41.1% (active) in assay [19].

Consider `COc1ccc(C(=O)c2cc3c(N)c(C(=O)Nc4cccc(OC)c4)sc3nc2C)cc1`, for which the growth in [1] was 16%; in assay [2] it was 1.18% (active); in [3], -10.6% (active); in assay [4], 40.2%; in assay [5], 28.7%; in [6], 15.3%. For the same molecule, the growth in [7] is 44.5%; in assay [8], 36.6%; in assay [9], 56.7%; in [11], 35.3%; in assay [12] it was 28.1%; in [13], 49.3%. For the same molecule, the growth was 57.1% in [14]; 41.2% in [15]; 45.8% in assay [16]; -1.41% (active) in assay [17]; 7.12% (active) in [18]; 15.8% in [19].

For the origin of these results see PubChem BioAssay (NCI).
